4 compounds from PubChem BioAssay (EPA / NIEHS) can be followed below.

A short description of experiment [1]: ATG_TAL_CIS: Attagene CIS-FACTORIAL HepG2 Assay for human TAL Basal Promoter (AID 2282966; active = hit-call score of the fitted dose curve at least 0.9, where 1 is the maximum; inactive = score below 0.9;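 note: background control endpoint measuring basal TAL promoter reporter mRNA not a specific factor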). The note with it: HepG2 Attagene cis-factorial TAL promoter reporter; actives raise or lower the signal. In a few lines: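 HepG2 cells were transiently transfected with promoter-driven multiplexed reporter units and dosed for 24 h. Reporter mRNA was measured by RT-PCR with capillary electrophoresis fluorescence; bidirectional fits used DMSO as baseline, serving as a background control.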

The nature of experiment [2]: ATG_TGFb_CIS: Attagene CIS-FACTORIAL HepG2 Assay for human Transforming Growth Factor (TGF) (AID 2282967; active = hit-call score of the fitted dose curve at least 0.9, where 1 is the maximum; inactive = score below 0.9). The note with it: HepG2 Attagene CIS TGFb reporter, mRNA transcription; actives raise or lower the signal. The method in brief:
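HepG2 cells transiently transfected with cis-promoter-driven multiple reporter units measure endogenous TF activity; reporter mRNA quantified at 24 h by RT-PCR, FAM labeling, HpaI digestion and capillary electrophoresis. Bidirectional fit vs DMSO.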

The nature of experiment [3]: ATG_VDRE_CIS: Attagene CIS-FACTORIAL HepG2 Assay for human Vitamin D Receptor Element (VDRE) (AID 2282968; active = hit-call score of the fitted dose curve at least 0.9, where 1 is the maximum; inactive = score below 0.9). The note with it: HepG2 VDRE cis-reporter transcription, actives raise or lower the signal. The method in brief:
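RT-PCR/CE readout of reporter mRNA; HepG2, transient transfection, 24 h dosing; DMSO baseline; bidirectional analysis.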

In experiment [4] the target is Nuclear receptor subfamily 1 group I member 3 (Homo sapiens) (UniProt Q14994). The experiment is described as follows: ATG_CAR_TRANS: Attagene TRANS-FACTORIAL HepG2 Assay for human Constitutive Androstane Receptor (CAR) (AID 2282969).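 Note: activators raise reporter mRNA above DMSO so AC50 marks induction.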 The note with it: HepG2 Attagene TRANS-FACTORIAL CAR reporter. The method in brief:
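HepG2 cells transiently transfected with multiplexed GAL4-UAS reporter units expressing chimeric NR-Gal4 proteins; compound exposure 24 h. Reporter mRNA measured by RT-PCR, 6-FAM labelling, HpaI digestion and capillary electrophoresis; gain-of-signal fitted against DMSO baseline.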

Experiment [5] concerns the target Estrogen receptor (Homo sapiens) (UniProt P03372). Put plainly: ATG_ERa_TRANS: Attagene TRANS-FACTORIAL HepG2 Assay for human Estrogen Receptor alpha (ERa) (AID 2282970). The note with it: HepG2 Attagene TRANS ERa GAL4 reporter, mRNA. In a few lines: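 HepG2 cells transiently transfected with multiplexed GAL4-UAS reporter units; ERa activity read via exogenous chimeric NR-Gal4 protein. After 24 hour compound exposure, reporter mRNA measured by RT-PCR with 6-FAM labelling and capillary electrophoresis; gain-of-signal fitted relative to DMSO.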

For experiment [6], the target named is Steroid hormone receptor ERR1 (Homo sapiens) (UniProt P11474). Put plainly: ATG_ERRa_TRANS: Attagene TRANS-FACTORIAL HepG2 Assay for human Estrogen-Related Receptor alpha (ERRa) (AID 2282971). The note with it: HepG2 Attagene TRANS reporter, ERRa transactivation. In a few lines:
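HepG2 cells transiently transfected with multiplexed GAL4-UAS reporter units reading chimeric ERRa-Gal4 activity; 24 h compound exposure. Reporter mRNA measured by RT-PCR, 6-FAM labelling, HpaI digest and capillary electrophoresis; gain of signal fitted versus DMSO baseline.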

The target in experiment [7] is X-box-binding protein 1 (Homo sapiens) (UniProt P17861). Put plainly: ATG_Xbp1_CIS: Attagene CIS-FACTORIAL HepG2 Assay for human X-box Binding Protein 1 (XBP1) (AID 2282972; active = hit-call score of the fitted dose curve at least 0.9, where 1 is the maximum; inactive = score below 0.9). The note with it: HepG2 XBP1 cis-element reporter, Attagene multiplex; actives raise or lower the signal. The method in brief:
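HepG2 cells transiently transfected with multiple cis-element reporter units report endogenous TF activity; 24 h exposure, then reporter mRNA measured by RT-PCR, 6-FAM labelling, HpaI digestion and capillary electrophoresis. Bidirectional fitting versus DMSO.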

The nature of experiment [8]: ATG_M_19_TRANS: Attagene TRANS-FACTORIAL HepG2 Assay for M19 Transcription Factor (Internal Marker) (AID 2282974). The note with it: HepG2 Attagene TRANS-FACTORIAL M19 internal marker reporter. In a few lines: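 Cells: human HepG2, transiently transfected with multiplexed reporter transcription units. Exposure: 24 h. Detection: RT-PCR of reporter mRNA with capillary electrophoresis. Analysis: gain-of-signal vs DMSO.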

A short description of experiment [9]: ATG_GAL4_TRANS: Attagene TRANS-FACTORIAL HepG2 Assay for GAL4 (Internal Marker) (AID 2282976). The note with it: HepG2 Attagene TRANS GAL4 internal marker reporter. In a few lines:
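HepG2 cells transiently transfected with multiplexed GAL4-UAS reporter constructs were dosed for 24 h. Reporter mRNA was measured by RT-PCR, 6-FAM primer extension, HpaI digestion and capillary electrophoresis, and gain of signal was fitted relative to DMSO.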

Experiment [10] deals with Estrogen-related receptor gamma (Homo sapiens) (UniProt P62508). The experiment is described as follows: ATG_ERRg_TRANS: Attagene TRANS-FACTORIAL HepG2 Assay for human Estrogen-Related Receptor gamma (ERRg) (AID 2282977).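 Note: hits increase reporter signal over DMSO so potencies reflect activators.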 The note with it: HepG2 Attagene TRANS reporter, ERRg transactivation. In a few lines: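 HepG2 cells transiently transfected with multiplexed GAL4-UAS reporter units driven by chimeric NR-Gal4 proteins; 24 h exposure. Reporter mRNA quantified by RT-PCR, fluorescent labelling, HpaI digestion and capillary electrophoresis; gain of signal vs DMSO.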
Chain of Estrogen-related receptor gamma (Homo sapiens) (P62508 whole entry, looked up, the tested form may be a part): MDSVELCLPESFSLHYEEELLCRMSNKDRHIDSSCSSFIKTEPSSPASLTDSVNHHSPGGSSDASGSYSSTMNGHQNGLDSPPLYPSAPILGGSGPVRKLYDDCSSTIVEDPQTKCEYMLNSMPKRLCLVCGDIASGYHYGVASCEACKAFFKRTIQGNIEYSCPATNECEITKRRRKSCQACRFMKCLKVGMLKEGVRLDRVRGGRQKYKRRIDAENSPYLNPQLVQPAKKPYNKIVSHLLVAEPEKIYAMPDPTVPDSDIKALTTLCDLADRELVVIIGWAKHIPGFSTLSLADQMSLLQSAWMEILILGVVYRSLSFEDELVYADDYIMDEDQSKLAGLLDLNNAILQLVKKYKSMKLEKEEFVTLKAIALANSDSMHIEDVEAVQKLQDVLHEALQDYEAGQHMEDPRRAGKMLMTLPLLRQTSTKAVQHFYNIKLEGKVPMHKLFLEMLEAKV

Experiment [11] deals with Glucocorticoid receptor (Homo sapiens) (UniProt P04150). The experiment is described as follows: ATG_GR_TRANS: Attagene TRANS-FACTORIAL HepG2 Assay for human Glucocorticoid Receptor (GR) (AID 2282978).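 Note: activators score as hits since higher reporter transcript over DMSO is fitted.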 The note with it: HepG2 Attagene TRANS GR reporter, mRNA transcription. In a few lines:
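In this trans-factorial format, exogenous NR-GAL4 chimeric proteins in transfected HepG2 cells regulate GAL4-UAS reporter transcription. After 24 h treatment, reporter mRNA induction relative to DMSO is read by RT-PCR and capillary electrophoresis.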

Experiment [12] deals with Oxysterols receptor LXR-alpha (Homo sapiens) (UniProt Q13133). The experiment is described as follows: ATG_LXRa_TRANS: Attagene TRANS-FACTORIAL HepG2 Assay for human Liver X Receptor alpha (LXRa) (AID 2282980). The note with it: HepG2 Attagene TRANS reporter, LXRa transactivation. In a few lines:
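HepG2 cells were transiently transfected with multiplexed reporter units driven by chimeric LXRa–GAL4 fusion proteins, then dosed for 24 h. Reporter mRNA was quantified by RT-PCR, fluorescent labelling and capillary electrophoresis; gain of signal fitted against DMSO baseline.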

Experiment [13] concerns the target Hepatocyte nuclear factor 4-alpha (Homo sapiens) (UniProt P41235). The experiment is described as follows: ATG_HNF4a_TRANS: Attagene TRANS-FACTORIAL HepG2 Assay for human Hepatocyte Nuclear Factor 4 alpha (HNF4a) (AID 2282982). The note with it: HepG2 HNF4a transactivation reporter, mRNA readout. In a few lines:
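Cells used were human HepG2, transiently carrying GAL4-UAS reporter units read out against exogenous NR-GAL4 chimeras. Reporter transcript levels after 24 h dosing were quantified by fluorescent RT-PCR and capillary electrophoresis.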

A short description of experiment [14]: ATG_M_06_TRANS: Attagene TRANS-FACTORIAL HepG2 Assay for M06 Transcription Factor (Internal Marker) (AID 2282983). The note with it: HepG2 Attagene TRANS M06 internal marker reporter. The method in brief: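 HepG2 cells transiently transfected with multiplexed GAL4-UAS reporter transcription units; after 24 h compound exposure, reporter mRNA measured by RT-PCR, FAM-labelled primer extension, HpaI digestion and capillary electrophoresis. Gain-of-signal fitted versus DMSO baseline; background control readout.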

Experiment [15] deals with Transcriptional activator Myb (Homo sapiens) (UniProt P10242). Put plainly: ATG_Myb_CIS: Attagene CIS-FACTORIAL HepG2 Assay for human Myeloblastosis (Myb) Proto-Oncogene Transcription Factor (AID 2282986; active = hit-call score of the fitted dose curve at least 0.9, where 1 is the maximum; inactive = score below 0.9). The note with it: HepG2 Attagene CIS-FACTORIAL Myb reporter transcription; actives raise or lower the signal. The method in brief:
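Steps: transfect HepG2 with cis-regulated reporter units; dose with chemical for 24 h; isolate RNA, reverse-transcribe, PCR-amplify and FAM-label reporter sequences; digest with HpaI; resolve by capillary electrophoresis. Activity fitted in both directions relative to DMSO.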

The target of experiment [16] is Nuclear respiratory factor 1 (Homo sapiens) (UniProt Q16656). Put plainly: ATG_NRF1_CIS: Attagene CIS-FACTORIAL HepG2 Assay for human Nuclear Respiratory Factor 1 (NRF1) Orphan Gene (AID 2282987; active = hit-call score of the fitted dose curve at least 0.9, where 1 is the maximum; inactive = score below 0.9). The note with it: HepG2 NRF1 cis-element reporter, Attagene multiplex; actives raise or lower the signal. The method in brief: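 Fluorescence intensity of labelled reporter cDNA fragments, resolved by capillary electrophoresis, served as readout for NRF1 cis-element activity. Transiently transfected HepG2 cells were dosed for 24 hours; activity in either direction was fitted against DMSO negative control.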
Chain of Nuclear respiratory factor 1 (Homo sapiens) (Q16656 whole entry, looked up, the tested form may be a part): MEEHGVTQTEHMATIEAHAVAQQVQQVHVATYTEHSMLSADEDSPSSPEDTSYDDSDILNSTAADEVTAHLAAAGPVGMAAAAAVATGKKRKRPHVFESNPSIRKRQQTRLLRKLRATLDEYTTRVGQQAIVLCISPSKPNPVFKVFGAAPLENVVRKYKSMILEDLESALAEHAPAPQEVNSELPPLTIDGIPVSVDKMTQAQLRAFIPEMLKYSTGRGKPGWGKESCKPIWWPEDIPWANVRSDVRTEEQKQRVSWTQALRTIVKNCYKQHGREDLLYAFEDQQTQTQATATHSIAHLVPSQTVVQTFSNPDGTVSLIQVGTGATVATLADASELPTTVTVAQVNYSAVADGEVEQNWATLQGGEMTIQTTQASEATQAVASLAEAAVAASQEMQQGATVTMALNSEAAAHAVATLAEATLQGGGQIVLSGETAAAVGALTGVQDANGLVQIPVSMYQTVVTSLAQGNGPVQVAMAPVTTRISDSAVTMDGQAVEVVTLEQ

The target in experiment [17] is Bile acid receptor (Homo sapiens) (UniProt Q96RI1). The experiment is described as follows: ATG_FXR_TRANS: Attagene TRANS-FACTORIAL HepG2 Assay for Farnesoid X Receptor (FXR) (AID 2282979).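 Note: hits raise reporter mRNA above DMSO so AC50 marks FXR activation.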 The note with it: HepG2 Attagene TRANS FXR-GAL4 reporter transcription. The method in brief: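 HepG2 cells transiently transfected with reporter constructs in which a chimeric FXR-GAL4 protein drives a GAL4-UAS reporter; 24 h compound exposure. Reporter mRNA measured by RT-PCR, FAM labelling, HpaI digestion and capillary electrophoresis; gain-of-signal versus DMSO.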

Experiment [18] has as its target Oxysterols receptor LXR-beta (Homo sapiens) (UniProt P55055). The experiment is described as follows: ATG_LXRb_TRANS: Attagene TRANS-FACTORIAL HepG2 Assay for human Liver X Receptor beta (LXRb) (AID 2282981). The note with it: HepG2 Attagene TRANS GAL4-LXRb reporter, mRNA. In a few lines: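 In this TRANS format, exogenous chimeric NR-Gal4 protein activity, not endogenous factors, drives reporter expression in transfected human HepG2 cells. Exposure lasted 24 h; reporter mRNA was read by fluorescent capillary electrophoresis.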

Experiment [19] can be described thus: ATG_M_32_TRANS: Attagene TRANS-FACTORIAL HepG2 Assay for M32 Transcription Factor (Internal Marker) (AID 2282984). The note with it: HepG2 Attagene TRANS M32 internal marker reporter. In a few lines: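 Human hepatoma HepG2, transient MRTU transfection, 24 h treatment. RNA → RT-PCR → fluorescent primer extension → HpaI digest (2 h, 37 C) → CE. Positive-direction fit vs DMSO.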

Records with an inconclusive call do not appear. The source made the active and inactive calls. Rule for the calls, unless noted: active = hit-call score of the fitted dose curve at least 0.9, where 1 is the maximum; inconclusive = response in the unintended direction; inactive = score below 0.9.

Chain of X-box-binding protein 1 (Homo sapiens) (P17861 whole entry, looked up): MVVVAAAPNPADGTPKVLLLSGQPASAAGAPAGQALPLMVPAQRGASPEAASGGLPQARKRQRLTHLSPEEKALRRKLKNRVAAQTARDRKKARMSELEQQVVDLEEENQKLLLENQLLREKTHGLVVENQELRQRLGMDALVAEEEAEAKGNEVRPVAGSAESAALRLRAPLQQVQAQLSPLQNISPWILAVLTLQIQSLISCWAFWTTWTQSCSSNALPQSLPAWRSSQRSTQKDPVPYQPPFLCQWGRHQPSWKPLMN
Chain of Oxysterols receptor LXR-alpha (Homo sapiens) (Q13133 whole entry, looked up, the tested form may be a part): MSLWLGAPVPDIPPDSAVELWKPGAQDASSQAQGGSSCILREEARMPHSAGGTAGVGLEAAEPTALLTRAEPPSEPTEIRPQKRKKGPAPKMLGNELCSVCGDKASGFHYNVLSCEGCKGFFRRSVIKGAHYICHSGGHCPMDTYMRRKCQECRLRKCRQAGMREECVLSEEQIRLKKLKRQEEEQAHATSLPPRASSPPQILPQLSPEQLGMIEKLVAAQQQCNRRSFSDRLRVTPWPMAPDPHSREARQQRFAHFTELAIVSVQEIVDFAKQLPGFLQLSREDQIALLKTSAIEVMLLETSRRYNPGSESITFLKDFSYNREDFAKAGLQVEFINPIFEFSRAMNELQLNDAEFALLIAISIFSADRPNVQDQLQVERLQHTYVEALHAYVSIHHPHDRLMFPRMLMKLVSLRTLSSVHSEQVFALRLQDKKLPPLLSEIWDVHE
Chain of Steroid hormone receptor ERR1 (Homo sapiens) (P11474 whole entry, looked up, the tested form may be a part): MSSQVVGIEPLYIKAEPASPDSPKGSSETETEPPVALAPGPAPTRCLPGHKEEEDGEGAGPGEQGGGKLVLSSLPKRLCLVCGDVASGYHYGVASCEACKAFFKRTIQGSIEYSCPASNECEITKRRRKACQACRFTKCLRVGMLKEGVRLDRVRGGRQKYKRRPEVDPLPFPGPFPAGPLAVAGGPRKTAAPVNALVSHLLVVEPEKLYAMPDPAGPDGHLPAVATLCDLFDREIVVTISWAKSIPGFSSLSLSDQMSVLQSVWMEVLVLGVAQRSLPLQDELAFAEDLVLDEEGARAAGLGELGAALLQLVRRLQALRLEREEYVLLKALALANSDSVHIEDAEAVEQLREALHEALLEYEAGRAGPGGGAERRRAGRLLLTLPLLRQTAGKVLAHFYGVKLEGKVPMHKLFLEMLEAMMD
Chain of Nuclear receptor subfamily 1 group I member 3 (Homo sapiens) (Q14994 whole entry, looked up, the tested form may be a part): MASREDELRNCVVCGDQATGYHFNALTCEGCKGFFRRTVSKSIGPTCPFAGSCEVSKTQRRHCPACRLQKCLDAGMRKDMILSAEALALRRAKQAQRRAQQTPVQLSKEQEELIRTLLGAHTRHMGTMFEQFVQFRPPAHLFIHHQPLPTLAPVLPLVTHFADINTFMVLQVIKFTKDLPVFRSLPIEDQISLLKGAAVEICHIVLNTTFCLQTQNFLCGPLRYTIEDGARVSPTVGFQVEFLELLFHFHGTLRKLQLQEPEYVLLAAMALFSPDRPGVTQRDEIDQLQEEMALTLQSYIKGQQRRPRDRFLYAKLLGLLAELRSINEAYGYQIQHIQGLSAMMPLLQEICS
Chain of Hepatocyte nuclear factor 4-alpha (Homo sapiens) (P41235 whole entry, looked up, the tested form may be a part): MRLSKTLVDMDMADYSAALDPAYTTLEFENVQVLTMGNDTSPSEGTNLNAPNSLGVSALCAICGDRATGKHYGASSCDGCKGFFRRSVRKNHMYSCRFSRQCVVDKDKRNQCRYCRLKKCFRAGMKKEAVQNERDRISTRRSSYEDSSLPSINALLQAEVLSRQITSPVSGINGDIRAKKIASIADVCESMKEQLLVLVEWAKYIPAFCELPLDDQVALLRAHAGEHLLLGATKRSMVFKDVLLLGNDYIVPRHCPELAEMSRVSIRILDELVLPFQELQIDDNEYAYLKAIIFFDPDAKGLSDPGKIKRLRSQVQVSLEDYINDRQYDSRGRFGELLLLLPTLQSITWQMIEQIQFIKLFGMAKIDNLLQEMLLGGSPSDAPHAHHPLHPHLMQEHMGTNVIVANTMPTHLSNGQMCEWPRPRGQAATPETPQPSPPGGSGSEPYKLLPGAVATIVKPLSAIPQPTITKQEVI
Chain of Estrogen receptor (Homo sapiens) (P03372 whole entry, looked up, the tested form may be a part): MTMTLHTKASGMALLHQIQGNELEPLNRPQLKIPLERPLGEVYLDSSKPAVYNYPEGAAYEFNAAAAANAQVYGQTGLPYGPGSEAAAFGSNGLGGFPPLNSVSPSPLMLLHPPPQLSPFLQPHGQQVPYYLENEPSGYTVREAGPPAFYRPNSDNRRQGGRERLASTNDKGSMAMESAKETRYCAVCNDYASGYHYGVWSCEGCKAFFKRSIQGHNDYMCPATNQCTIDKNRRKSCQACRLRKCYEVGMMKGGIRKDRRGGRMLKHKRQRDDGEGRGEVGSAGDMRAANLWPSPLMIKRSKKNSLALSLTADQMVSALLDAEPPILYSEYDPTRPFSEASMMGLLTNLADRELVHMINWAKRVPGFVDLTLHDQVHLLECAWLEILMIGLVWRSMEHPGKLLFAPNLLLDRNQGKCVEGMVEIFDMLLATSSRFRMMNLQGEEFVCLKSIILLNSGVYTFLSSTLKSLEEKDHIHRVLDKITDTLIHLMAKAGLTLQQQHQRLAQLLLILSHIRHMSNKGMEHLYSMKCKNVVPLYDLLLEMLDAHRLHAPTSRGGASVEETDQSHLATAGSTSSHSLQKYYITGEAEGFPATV
Chain of Glucocorticoid receptor (Homo sapiens) (P04150 whole entry, looked up, the tested form may be a part): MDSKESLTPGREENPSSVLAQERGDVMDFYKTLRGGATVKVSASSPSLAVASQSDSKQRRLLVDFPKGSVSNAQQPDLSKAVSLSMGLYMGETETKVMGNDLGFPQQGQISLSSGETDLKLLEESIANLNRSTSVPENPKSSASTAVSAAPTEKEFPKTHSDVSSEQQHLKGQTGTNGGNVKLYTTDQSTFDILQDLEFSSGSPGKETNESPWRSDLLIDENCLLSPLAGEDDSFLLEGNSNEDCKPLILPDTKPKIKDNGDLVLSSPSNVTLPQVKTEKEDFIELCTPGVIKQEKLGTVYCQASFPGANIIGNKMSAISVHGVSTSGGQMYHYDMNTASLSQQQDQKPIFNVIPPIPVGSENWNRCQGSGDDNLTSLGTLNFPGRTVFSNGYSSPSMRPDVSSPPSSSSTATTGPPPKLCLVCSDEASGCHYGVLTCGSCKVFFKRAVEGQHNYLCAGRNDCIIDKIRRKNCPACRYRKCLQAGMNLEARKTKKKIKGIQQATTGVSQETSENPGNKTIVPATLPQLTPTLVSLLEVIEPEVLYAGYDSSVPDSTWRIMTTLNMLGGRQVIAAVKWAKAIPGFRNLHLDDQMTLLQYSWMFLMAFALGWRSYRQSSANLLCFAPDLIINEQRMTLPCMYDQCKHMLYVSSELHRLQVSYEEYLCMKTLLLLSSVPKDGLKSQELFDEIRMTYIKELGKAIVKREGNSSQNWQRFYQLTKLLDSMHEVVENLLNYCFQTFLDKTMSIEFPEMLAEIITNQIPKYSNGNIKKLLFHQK
Chain of Transcriptional activator Myb (Homo sapiens) (P10242 whole entry, looked up): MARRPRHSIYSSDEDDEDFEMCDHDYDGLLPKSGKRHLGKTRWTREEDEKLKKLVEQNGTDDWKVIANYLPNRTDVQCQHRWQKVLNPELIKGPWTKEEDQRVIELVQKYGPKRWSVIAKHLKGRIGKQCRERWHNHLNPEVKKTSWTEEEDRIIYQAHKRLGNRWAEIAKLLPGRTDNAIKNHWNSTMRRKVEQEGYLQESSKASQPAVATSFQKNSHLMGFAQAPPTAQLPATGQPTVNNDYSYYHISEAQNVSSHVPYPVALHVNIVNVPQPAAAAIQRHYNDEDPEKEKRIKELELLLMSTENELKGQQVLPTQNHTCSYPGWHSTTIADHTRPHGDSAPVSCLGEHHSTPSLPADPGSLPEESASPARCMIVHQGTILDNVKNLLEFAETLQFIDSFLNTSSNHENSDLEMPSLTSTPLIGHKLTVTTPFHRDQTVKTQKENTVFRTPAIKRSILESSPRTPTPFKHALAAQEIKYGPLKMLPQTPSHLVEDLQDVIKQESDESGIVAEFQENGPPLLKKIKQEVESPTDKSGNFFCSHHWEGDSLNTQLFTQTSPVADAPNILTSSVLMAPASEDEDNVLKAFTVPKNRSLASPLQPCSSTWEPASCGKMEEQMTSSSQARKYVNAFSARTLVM

Regarding `CN(CCO)S(=O)(=O)C(F)(F)C(F)(F)C(F)(F)C(F)(F)C(F)(F)C(F)(F)C(F)(F)C(F)(F)F`, the call in experiment [1], in experiment [2], in experiment [3], in experiment [4], in experiment [5] and in experiment [6] was inactive. Besides, the result in experiment [7], in [8], in [9], in experiment [10], in experiment [11] and in experiment [12] was inactive. Further, the outcome in [13], in experiment [14], in experiment [15] and in [16] was inactive.
On to `O=P(O)(O)CCC(F)(F)C(F)(F)C(F)(F)C(F)(F)C(F)(F)C(F)(F)C(F)(F)C(F)(F)F`, for which the call in experiment [1], in experiment [2], in experiment [3], in experiment [4], in experiment [5] and in experiment [7] was inactive. Moreover, the result in [8], in experiment [9], in experiment [11], in experiment [17], in experiment [12] and in experiment [18] was inactive. Further, the outcome in [13], in experiment [14], in [19], in experiment [15] and in experiment [16] was inactive.
A word on the AC50: it is the midpoint of the concentration-response curve, whichever way the signal moves. For `C[N+](C)(CCCNS(=O)(=O)CCC(F)(F)C(F)(F)C(F)(F)C(F)(F)C(F)(F)C(F)(F)F)CC(=O)[O-]`, the compound was classed as inactive in experiment [1], in [2], in experiment [3], in experiment [4], in [6] and in [7]. Also, the outcome in experiment [10], in [11], in [17], in experiment [12], in experiment [18] and in [13] was inactive. In addition, the compound was called inactive in experiment [14], in [19], in [15] and in experiment [16]. The AC50 in [5] is 0.0373 µM (active).
For `Cc1cncc(C)c1`, the outcome in experiment [1], in experiment [2], in [3], in experiment [4], in [5] and in experiment [6] was inactive. Besides, the compound was classed as inactive in experiment [8], in experiment [10], in experiment [13], in experiment [15] and in [16].
